Results published in the supplement of paper PMC11732987, “Enantioselective OTUD7B fragment discovery through chemoproteomics screening and high-throughput optimisation” (Communications Chemistry, 2025).

Columns and labels:
Assay in all cases: log2 ratio of Biotin-Ahx-Ub-VS probe labelling (fragment/DMSO); higher = less target engagement (more negative = stronger competition), active = hit call of the paper (q ≤ 0.05, log2 ratio ≤ -1)
Settings in all cases: compound concentration: 200 uM; treatment time: 3 h
USP9X = USP9X (UniProt Q93008)
Sequence of USP9X (Q93008 whole entry, the tested form may be a part): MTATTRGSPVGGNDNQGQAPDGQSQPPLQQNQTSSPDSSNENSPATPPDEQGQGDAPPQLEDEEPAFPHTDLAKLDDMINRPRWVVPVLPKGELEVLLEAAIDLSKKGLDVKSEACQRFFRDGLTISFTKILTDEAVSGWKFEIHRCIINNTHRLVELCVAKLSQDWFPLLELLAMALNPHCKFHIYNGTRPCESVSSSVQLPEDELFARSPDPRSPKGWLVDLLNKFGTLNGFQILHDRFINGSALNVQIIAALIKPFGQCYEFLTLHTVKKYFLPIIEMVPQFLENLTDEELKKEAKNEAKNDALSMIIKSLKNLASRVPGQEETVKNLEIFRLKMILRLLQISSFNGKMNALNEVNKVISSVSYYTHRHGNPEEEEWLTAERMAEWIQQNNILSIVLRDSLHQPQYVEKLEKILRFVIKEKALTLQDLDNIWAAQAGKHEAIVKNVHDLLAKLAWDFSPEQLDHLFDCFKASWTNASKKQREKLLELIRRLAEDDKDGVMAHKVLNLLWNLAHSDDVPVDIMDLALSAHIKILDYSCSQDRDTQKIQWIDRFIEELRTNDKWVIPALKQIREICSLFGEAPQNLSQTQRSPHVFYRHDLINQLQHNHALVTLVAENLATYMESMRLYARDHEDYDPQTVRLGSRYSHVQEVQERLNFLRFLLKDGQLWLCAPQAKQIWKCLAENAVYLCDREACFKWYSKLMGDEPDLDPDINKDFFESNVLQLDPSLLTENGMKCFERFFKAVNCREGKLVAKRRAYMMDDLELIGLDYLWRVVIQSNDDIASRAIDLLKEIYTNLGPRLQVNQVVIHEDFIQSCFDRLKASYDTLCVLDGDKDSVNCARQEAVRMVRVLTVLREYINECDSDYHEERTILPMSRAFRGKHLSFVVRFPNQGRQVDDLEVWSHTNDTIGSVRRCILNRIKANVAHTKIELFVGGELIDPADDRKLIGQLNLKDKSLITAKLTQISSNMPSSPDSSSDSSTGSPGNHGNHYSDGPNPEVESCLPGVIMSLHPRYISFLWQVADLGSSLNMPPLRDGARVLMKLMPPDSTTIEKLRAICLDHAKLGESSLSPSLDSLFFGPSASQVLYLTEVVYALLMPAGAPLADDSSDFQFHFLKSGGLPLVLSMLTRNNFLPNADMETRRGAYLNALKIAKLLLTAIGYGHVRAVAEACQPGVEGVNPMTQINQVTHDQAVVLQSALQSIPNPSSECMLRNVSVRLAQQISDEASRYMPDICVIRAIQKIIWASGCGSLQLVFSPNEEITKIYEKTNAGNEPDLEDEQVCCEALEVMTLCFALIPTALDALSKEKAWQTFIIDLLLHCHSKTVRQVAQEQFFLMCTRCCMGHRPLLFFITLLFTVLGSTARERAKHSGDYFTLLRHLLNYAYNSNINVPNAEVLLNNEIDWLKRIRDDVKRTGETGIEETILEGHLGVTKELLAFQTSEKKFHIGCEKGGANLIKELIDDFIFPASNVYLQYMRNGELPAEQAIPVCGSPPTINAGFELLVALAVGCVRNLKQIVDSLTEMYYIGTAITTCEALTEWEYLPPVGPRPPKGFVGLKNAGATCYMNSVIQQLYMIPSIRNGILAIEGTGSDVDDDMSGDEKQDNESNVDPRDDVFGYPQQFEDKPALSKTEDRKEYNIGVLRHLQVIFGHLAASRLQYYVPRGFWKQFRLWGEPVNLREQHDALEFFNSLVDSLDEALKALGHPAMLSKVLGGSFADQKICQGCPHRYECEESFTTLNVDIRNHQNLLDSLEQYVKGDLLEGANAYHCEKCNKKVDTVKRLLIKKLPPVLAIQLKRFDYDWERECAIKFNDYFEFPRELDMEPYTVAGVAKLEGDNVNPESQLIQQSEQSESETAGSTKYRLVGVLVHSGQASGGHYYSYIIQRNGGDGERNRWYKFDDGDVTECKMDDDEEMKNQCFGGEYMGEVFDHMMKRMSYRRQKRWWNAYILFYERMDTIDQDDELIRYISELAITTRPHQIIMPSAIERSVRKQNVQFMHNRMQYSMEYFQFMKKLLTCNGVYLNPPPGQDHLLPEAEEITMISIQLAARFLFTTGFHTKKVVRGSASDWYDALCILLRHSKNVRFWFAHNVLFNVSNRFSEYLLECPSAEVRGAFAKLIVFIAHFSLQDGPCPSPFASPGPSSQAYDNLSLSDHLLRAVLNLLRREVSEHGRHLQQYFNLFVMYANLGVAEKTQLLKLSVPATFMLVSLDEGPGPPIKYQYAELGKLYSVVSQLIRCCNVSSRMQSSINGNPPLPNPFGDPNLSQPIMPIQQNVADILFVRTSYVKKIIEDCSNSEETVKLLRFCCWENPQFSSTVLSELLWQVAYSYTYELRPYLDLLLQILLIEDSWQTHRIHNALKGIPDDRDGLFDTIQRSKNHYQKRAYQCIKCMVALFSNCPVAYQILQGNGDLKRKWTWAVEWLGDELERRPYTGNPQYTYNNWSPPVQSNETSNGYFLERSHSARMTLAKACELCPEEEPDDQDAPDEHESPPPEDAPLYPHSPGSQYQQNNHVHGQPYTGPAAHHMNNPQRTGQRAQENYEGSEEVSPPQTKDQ
Outline: (§1)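 HEK293T lysate, 495 µg per sample in Tris/CHAPS/IGEPAL buffer with protease inhibitors, was treated in triplicate with fragment at 200 µM or vehicle for 3 h and then with Biotin-Ahx-Ub-VS at 0.5 µM final for 1 h. Labelled DUBs were NeutrAvidin-enriched, digested with LysC and trypsin, and run by diaPASEF LC-MS/MS. Spectronaut label-free quantities were global-median-normalised, and values are average log2 fragment/vehicle ratios by unpaired t-test on proteins with ≥2 unique peptides.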

UniProt O00487 = target: UniProt O00487
Sequence of UniProt O00487 (O00487 whole entry): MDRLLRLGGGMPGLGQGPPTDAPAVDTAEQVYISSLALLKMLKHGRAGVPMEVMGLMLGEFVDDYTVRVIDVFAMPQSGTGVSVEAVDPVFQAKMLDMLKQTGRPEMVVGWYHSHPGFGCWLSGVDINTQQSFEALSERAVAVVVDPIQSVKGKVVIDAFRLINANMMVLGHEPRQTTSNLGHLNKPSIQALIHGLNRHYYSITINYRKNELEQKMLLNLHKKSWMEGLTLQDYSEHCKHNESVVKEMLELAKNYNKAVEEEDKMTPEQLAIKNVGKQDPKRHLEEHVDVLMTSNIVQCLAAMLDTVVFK
Outline: as §1

UniProt O00507 = target: UniProt O00507
Outline: as §1

UniProt P51784 = target: UniProt P51784
Sequence of UniProt P51784 (P51784 whole entry): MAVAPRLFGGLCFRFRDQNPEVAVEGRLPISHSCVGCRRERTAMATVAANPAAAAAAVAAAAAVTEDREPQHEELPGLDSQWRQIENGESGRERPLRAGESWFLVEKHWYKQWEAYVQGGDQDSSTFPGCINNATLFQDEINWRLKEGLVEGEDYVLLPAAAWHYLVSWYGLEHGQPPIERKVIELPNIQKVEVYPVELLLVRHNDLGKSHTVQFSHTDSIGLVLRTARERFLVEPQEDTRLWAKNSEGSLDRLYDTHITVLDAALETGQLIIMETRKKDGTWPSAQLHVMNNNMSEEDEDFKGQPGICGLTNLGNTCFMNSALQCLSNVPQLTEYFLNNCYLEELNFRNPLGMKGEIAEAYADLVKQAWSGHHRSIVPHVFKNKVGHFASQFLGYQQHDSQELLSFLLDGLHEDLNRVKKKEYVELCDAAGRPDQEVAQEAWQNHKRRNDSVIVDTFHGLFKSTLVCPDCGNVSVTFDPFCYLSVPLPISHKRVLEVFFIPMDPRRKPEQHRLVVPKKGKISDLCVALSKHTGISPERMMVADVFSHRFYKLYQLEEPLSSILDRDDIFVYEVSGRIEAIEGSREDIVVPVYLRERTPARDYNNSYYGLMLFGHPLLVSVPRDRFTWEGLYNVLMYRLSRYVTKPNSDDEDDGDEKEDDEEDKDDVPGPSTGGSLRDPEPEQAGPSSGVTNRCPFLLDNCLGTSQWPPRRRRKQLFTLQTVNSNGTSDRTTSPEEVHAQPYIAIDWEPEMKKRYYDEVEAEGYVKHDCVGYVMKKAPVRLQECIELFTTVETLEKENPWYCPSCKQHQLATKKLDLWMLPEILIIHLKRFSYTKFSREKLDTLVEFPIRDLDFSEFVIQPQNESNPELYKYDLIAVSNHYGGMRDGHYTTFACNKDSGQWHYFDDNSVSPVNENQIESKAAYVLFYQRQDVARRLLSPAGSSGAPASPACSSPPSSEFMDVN
Outline: as §1

UniProt Q5T2D3 = target: T1, UniProt Q5T2D3
T1 sequence (whole entry): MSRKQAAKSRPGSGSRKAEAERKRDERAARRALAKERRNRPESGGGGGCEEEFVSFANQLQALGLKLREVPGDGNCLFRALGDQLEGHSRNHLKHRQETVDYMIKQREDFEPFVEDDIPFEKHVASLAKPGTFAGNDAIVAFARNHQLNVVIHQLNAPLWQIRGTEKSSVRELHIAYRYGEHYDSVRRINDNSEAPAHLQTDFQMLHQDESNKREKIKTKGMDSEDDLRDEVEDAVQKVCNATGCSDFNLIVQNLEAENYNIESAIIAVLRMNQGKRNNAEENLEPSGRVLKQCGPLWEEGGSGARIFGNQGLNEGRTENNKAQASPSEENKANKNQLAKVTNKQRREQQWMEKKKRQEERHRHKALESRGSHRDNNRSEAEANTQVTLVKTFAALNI
Outline: as §1

UniProt Q8TE49 = target: T2, UniProt Q8TE49
T2 sequence (whole entry): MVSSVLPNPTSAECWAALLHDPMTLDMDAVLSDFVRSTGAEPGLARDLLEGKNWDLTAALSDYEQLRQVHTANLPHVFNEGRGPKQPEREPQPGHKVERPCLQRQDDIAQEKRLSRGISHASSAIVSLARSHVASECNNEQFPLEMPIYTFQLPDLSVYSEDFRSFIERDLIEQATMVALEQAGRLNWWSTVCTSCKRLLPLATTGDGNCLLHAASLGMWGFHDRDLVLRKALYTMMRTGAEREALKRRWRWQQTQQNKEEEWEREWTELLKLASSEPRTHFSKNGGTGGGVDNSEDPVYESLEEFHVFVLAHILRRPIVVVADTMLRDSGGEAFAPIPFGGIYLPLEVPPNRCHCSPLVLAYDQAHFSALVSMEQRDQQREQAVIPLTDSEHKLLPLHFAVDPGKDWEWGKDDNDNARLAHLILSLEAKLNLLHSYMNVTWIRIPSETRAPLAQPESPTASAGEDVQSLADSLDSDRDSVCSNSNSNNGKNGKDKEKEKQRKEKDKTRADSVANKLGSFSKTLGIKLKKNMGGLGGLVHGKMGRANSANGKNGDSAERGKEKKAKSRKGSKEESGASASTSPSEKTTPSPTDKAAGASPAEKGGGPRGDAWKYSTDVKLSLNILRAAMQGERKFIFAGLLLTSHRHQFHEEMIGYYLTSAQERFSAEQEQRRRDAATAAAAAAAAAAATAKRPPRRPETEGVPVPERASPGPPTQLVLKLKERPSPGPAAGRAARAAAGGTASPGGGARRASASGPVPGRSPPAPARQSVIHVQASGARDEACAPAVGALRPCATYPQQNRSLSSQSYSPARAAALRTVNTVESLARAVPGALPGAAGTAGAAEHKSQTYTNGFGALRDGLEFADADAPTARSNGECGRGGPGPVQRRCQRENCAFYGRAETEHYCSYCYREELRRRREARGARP
Outline: as §1

UniProt Q9P2H5 = target: T3, UniProt Q9P2H5
T3 sequence (whole entry): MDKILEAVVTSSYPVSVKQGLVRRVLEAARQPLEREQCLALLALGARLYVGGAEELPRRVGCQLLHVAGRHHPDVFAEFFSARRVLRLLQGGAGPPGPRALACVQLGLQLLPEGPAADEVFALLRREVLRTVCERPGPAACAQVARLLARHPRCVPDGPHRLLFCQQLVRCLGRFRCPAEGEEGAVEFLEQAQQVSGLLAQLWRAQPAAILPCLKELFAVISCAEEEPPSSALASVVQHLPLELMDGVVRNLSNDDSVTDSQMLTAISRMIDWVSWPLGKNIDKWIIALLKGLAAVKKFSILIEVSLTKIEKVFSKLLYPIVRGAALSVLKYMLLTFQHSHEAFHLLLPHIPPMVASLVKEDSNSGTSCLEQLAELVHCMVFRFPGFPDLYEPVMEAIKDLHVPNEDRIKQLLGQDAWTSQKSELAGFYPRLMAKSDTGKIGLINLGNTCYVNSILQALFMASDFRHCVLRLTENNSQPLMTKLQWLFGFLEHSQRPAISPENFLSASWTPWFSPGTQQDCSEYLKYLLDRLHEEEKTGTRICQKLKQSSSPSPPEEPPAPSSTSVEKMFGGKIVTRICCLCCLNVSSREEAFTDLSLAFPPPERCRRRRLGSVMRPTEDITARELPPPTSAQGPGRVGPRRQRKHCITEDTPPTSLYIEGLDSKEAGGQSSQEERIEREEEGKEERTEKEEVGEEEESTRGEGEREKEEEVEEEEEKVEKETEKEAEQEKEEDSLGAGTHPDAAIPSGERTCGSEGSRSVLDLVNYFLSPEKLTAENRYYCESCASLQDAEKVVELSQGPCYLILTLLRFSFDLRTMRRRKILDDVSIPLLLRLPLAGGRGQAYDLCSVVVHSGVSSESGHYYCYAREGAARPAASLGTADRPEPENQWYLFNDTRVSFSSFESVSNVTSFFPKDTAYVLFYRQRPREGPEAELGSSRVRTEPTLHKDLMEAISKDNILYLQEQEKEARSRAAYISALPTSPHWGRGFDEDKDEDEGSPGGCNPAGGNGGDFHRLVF
Outline: as §1

UniProt Q9UGI0 = target: T4, UniProt Q9UGI0
T4 sequence (whole entry): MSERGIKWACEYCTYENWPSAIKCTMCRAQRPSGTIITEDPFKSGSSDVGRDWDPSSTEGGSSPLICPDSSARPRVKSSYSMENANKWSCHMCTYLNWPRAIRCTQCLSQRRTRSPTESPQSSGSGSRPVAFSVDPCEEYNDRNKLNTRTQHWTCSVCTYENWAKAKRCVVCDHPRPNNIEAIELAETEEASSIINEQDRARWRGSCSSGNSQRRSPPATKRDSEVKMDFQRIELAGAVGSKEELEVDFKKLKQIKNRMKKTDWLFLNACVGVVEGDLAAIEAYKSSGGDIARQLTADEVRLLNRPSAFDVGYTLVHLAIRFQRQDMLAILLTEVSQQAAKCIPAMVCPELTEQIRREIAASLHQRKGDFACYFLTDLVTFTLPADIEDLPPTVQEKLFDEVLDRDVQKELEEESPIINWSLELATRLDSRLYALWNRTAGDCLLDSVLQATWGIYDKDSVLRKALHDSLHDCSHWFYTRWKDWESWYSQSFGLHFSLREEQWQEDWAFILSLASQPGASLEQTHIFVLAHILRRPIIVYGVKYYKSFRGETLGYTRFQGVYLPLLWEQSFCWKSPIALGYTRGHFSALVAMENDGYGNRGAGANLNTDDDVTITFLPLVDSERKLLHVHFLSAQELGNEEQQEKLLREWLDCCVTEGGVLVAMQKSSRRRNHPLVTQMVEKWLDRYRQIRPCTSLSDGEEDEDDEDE
Outline: as §1

YOD1 = target: T5, YOD1 (UniProt Q5VVQ6)
T5 sequence (whole entry): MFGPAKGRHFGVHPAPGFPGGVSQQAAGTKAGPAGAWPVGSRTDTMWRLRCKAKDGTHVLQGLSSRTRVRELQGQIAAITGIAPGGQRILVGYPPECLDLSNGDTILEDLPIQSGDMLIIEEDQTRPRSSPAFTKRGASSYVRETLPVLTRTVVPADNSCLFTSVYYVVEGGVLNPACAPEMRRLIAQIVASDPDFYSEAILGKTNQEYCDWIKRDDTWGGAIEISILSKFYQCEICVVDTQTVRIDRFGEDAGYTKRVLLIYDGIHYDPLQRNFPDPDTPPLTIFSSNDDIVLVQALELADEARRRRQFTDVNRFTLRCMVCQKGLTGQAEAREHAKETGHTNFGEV
Outline: as §1

Measured: log2 ratio of Biotin-Ahx-Ub-VS probe labelling

O=C(CCl)N1CCOCC1C1CC1 (centres undefined)
inactive: USP9X -0.18 | UniProt O00487 -0.226 | UniProt O00507 -0.0511 | UniProt P51784 0.141 | UniProt Q5T2D3 -0.288 | UniProt Q8TE49 -0.663 | UniProt Q9P2H5 -0.279 | UniProt Q9UGI0 -0.344 | YOD1 -0.172
